Data on five molecules can be found in PubChem BioAssay.

A short description of assay [1]: GFP-Q80 aggregate reduction, neuronal-like cells, cell-based, NGF-treated PC12, GFPQ80 (AID 1614).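 Also: lower means fewer inclusions and 0 means no inclusions at all.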 The settings on record: PC12 NGF-treated GFP-polyQ80 inclusion reduction.
The nature of assay [2]: viability loss in pontine glioma line – cell-based, SU-DIPG-XVII, MIPE5.0, CellTiter-Glo, qHTS, dose response (AID 1347060; cut-off not given, nearly all actives have AC50 up to about 26 µM). The settings on record: CellTiter-Glo ATP luminescence.
Assay [3] is described as follows: viability loss in pontine glioma line – cell-based, SU-DIPG-XIII, MIPE4.0, CellTiter-Glo, qHTS, dose response (AID 1347061; cut-off not given, nearly all actives have AC50 up to about 37 µM;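 also: cells exposed to compound for 48 hours before readout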). Particulars: CellTiter-Glo ATP luminescence. For orientation: In ATP-based viability assays light output follows the ATP content of the culture.
The nature of assay [4]: viability loss in pontine glioma line – cell-based, JHH-DIPG-1, MIPE4.0, CellTiter-Glo, qHTS, dose response (AID 1347062; cut-off not given, nearly all actives have AC50 up to about 27 µM). The settings on record: JHH-DIPG-1 viability, CellTiter-Glo ATP luminescence.
Assay [5] can be described thus: viability loss in pontine glioma line – cell-based, SU-DIPG-XXV, MIPE5.0, CellTiter-Glo, qHTS, dose response (AID 1347065; cut-off not given, nearly all actives have AC50 up to about 26 µM;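 also: cells exposed to compound for 48 hours before ATP readout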). The settings on record: CellTiter-Glo ATP luminescence.
Assay [6] can be described thus: growth inhibition of DIPG cells – cell-based, MIPE4.0 library, CellTiter-Glo luminescence, qHTS (AID 1347066; cut-off not given, nearly all actives have AC50 up to about 30 µM;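 also: cells exposed to compound for 48 hours before readout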). Particulars: SU-DIPG-VI viability, CellTiter-Glo ATP luminescence.
Assay [7] is described as follows: JHH-DIPG-1 glioma cell viability, MIPE5.0 library, CellTiter-Glo luminescence, qHTS (AID 1347067; cut-off not given, nearly all actives have AC50 up to about 26 µM;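 also: cells exposed to compound for 48 hours before readout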). Particulars: JHH-DIPG-1 glioma viability, CellTiter-Glo ATP luminescence.
The nature of assay [8]: growth inhibition of DIPG cells – cell-based, MIPE5.0 library, qHTS (AID 1347068; cut-off not given, nearly all actives have IC50 up to about 30 µM). The settings on record: SU-DIPG-XXV viability. On the technique in general: qHTS replaces the single test concentration by a dilution series.
Assay [9] is described as follows: compounds altering circadian rhythm period length – cell-based, LOPAC library, luminescence reporter (AID 2774; call rule not given here;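 also: values are relative to mean of DMSO wells on each plate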). The settings on record: circadian reporter cells, at 7 µM, actives lie on both sides.
Assay [10] has as its system Hepatitis C virus NS3 helicase. The experiment in a line: blockers of NS3h binding to ssDNA – biochemical, fluorescence polarization, LOPAC1280 library, primary screen (AID 687035; in the data active = inhibition above about 37%). The settings on record: Purified HCV NS3 helicase, Cy5-dT15 ssDNA binding fluorescence polarization; stronger effect = higher value; concentration not given here.
Assay [11] is described as follows: compounds altering Cy5-DNA-NS3h complex signal – biochemical, LOPAC1280, artefact control for HCV NS3 helicase inhibitor project (AID 687037; call rule not given here). Particulars: Cy5-DNA-NS3h complex fluorescence interference counterscreen.
Assay [12] is described as follows: blockers of cellular phospholipid synthesis – cell-based, LOPAC library, screen 4, primary screen (AID 1347384; call rule not given here). The settings on record: animal cells, phospholipid biosynthesis inhibition screen; at 10 µM.
Assay [13] in a line: growth inhibition, single agent or in combination, cell-based, chromothripsis tumors, cisplatin or BGB combos (AID 1671449).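 Also: cells exposed for 96 hours; 0% = vehicle DMSO and 100% = killing by high DMSO.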 The settings on record: LFS_MB_P medulloblastoma cells.
Assay [14] can be described thus: growth inhibition, single agent and combos, cell-based, chromothripsis tumors, cisplatin or BGB combos (AID 1671450).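 Also: cells exposed to compound for four days; 0% = vehicle DMSO and 100% = cell killing by high DMSO.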 The settings on record: HDN33 neuroblastoma cells, stronger effect = higher value.
Assay [15] is described as follows: growth inhibition, single agents and combos, LFS_MB_1R, cell-based, cisplatin or BGB combos, synergistic combos for chromothripsis tumors (AID 1671452).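 Also: cells exposed for 96 hours before readout.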 The settings on record: LFS_MB_1R medulloblastoma cells, stronger effect = higher value.
Assay [16] is described as follows: growth inhibition, single agents and combos, HTB85, cell-based, BGB or cisplatin IC20 combos, synergistic combos for chromothripsis tumors (AID 1671453).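 Also: cells exposed for 96 hours before readout; 0% = vehicle DMSO and 100% = high DMSO killing control.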 The settings on record: HTB85 osteosarcoma cells, drug combinations, stronger effect = higher value.
Assay [17] in a line: growth inhibition, MDA-MB-436, cell-based, BGB or cisplatin combos, synergistic combos for chromothripsis tumors (AID 1671458; call rule not given here;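 also: cells exposed for 96 hours; 0% = vehicle DMSO and 100% = killing by high DMSO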). Particulars: MDA-MB-436 breast carcinoma growth inhibition, drug combinations, stronger effect = higher value.
Assay [18] in a line: BT084 cell growth, single and combined drugs, ICGC_MB145, cisplatin and BGB IC40 combos (AID 1671461).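 Also: cells exposed to drugs for 96 hours; 0% = vehicle DMSO and 100% = high DMSO full killing control.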 Particulars: BT084 medulloblastoma cells, drug combinations, stronger effect = higher value.
Assay [19] can be described thus: RCMB18 cell growth, single agent and combined, cisplatin and BGB IC40 combos (AID 1671462).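 Also: cells exposed to compound for four days.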 The settings on record: RCMB18 medulloblastoma cells, stronger effect = higher value.
A short description of assay [20]: CRL1545 cell growth, single agent and combined, cisplatin and BGB IC20 combos (AID 1671464).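 Also: cells exposed to compound for 96 hours before readout; 0% = vehicle DMSO and 100% = high DMSO killing control.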 The settings on record: CRL1545 osteosarcoma cells, stronger effect = higher value.
Setting [21] is: measured here: combination with BGB IC40, at 0.05 µM.
Where [22] appears, read: measured here: with BGB IC20 combination, at 0.5 µM.
The mark [23] stands for this setting: measured here: with cisplatin IC20 combination, at 0.5 µM.
Setting [24] is: measured here: combination with cisplatin, at 0.5 µM.

Values joined by “and” are separate entries in the source; they are usually repeats but may differ in a detail not shown here. Equal values may be shown once. Inconclusive results are not listed. Active and inactive are the calls of the source. Rule as the data show it, unless noted: active = inhibition above about 80%; inactive = the rest.

In turn, `CCc1cc(C(N)=S)ccn1` showed an inclusion score in assay [1] of 2. Moreover, the molecule was classed as inactive in assay [2], in assay [3], in assay [4], in assay [5], in assay [6] and in [7]. Moreover, the molecule was called inactive in assay [8].
The term inhibition denotes the change of the read-out against control, counted positive when it falls. `NCCc1ccc(O)c(O)c1` showed an inclusion score in [1] of 2. The period change in assay [9] is -0.01 h (inactive). Also, the inhibition in assay [10] is -4% (inactive). In addition, the fluorescence ratio (interference) in assay [11] is 1 (inactive). The outcome in assay [2], in [3], in assay [6], in [7], in assay [8] and in [12] was inactive.
Molecule `CC(C)Cc1ccc(C(C)C(=O)O)cc1` (configuration not stated) registered an inclusion score in assay [1] of 2. Moreover, the period change in assay [9] is 0.16 h (inactive). For the same molecule, in assay [10], the inhibition is -2% (inactive). Further, the fluorescence ratio (interference) in assay [11] was 1 (inactive). Besides, the result in [2], in [3], in assay [4], in assay [5], in assay [6] and in assay [8] was inactive. Further, the call in [12] was inactive.
Consider `COCCOC(=O)C1=C(C)NC(C)=C(C(=O)OC(C)C)C1c1cccc([N+](=O)[O-])c1` (configuration not stated), for which the period change in assay [9] was 0.19 h (inactive). Moreover, the inhibition in assay [10] is -4% (inactive). The fluorescence ratio (interference) in assay [11] was 0.9 (inactive). In assay [12], the molecule was called inactive.
In the case of `COc1c(N2CCNC(C)C2)c(F)cc2c(=O)c(C(=O)O)cn(C3CC3)c12` (configuration not stated), the call in [2], in assay [3], in assay [4], in [5], in assay [6] and in [7] was inactive. Moreover, the outcome in assay [8] was inactive. Further, the inhibition in assay [13] (at 0.5 µM, stronger effect = higher value) was -20.5% (inactive) and -4.2% (inactive); in assay [13] (measured here: combination with BGB IC20, at 0.005 µM), 17.2% and 22.3%; in [13] (measured here: combination with BGB IC40, at 0.005 µM), 3.24% and -1.74%; in assay [13] (setting [21]) it was -33% and 5.75%; in [13] (measured here: combination with cisplatin, at 0.5 µM, stronger effect = higher value), -33.3% and -6.41%; in [13] (measured here: combination with cisplatin, at 5 µM, stronger effect = higher value) it was -5.09% and 4.8%. Besides, the inhibition in assay [14] (BGB combo, at 5 µM) is -39.9% and 9.99%; in [14] (at 0.5 µM) it was -22% (inactive) and 8.9% (inactive); in [14] (cisplatin combo, at 5 µM), -25.7% and 17.8%; in assay [14] (setting [22]), -19.2% and 9.8%; in assay [14] (setting [23]), -37.3% and 8.47%; in assay [14] (single agent, at 5 µM), -2.12% and 5.9%. For the same molecule, the inhibition is -13.4% (inactive) and -12.7% (inactive) in assay [15] (at 0.5 µM); -24.8% and -10.4% in assay [15] (setting [21]); -39.4% and -1.15% in assay [15] (setting [24]); -37.1% and -28.2% in assay [15] (measured here: combination with cisplatin, at 5 µM); -28.9% (inactive) and -4.45% (inactive) in assay [16] (at 0.5 µM); -22.5% and -1.96% in [16] (measured here: with BGB IC20, at 0.5 µM). Moreover, the inhibition in assay [16] (measured here: with BGB IC20, at 5 µM) is -17.3% and -16.7%; in assay [16] (measured here: with cisplatin IC20, at 0.5 µM), -35.1% and -12%; in assay [16] (measured here: with cisplatin IC20, at 5 µM), -18.3% and -5.81%; in assay [16] (single agent, at 5 µM) it was 17.7% and -9.93%; in assay [17] (at 0.5 µM) it was -1.19% (inactive) and -2.62% (inactive); in assay [17] (measured here: BGB combination, at 0.5 µM) it was 3.75% and -2.36%. Moreover, the inhibition is -2.62% and -0.158% in [17] (measured here: BGB combination, at 5 µM); -6.86% and -4.47% in [17] (measured here: cisplatin combination, at 0.5 µM); -18.4% and -9.12% in assay [17] (measured here: cisplatin combination, at 5 µM); 11.1% (inactive) and -2.29% (inactive) in assay [18] (at 0.5 µM); -21.4% and -4.21% in [18] (cisplatin combination, at 0.5 µM); -1.24% and -0.514% in [18] (cisplatin combination, at 5 µM). Further, the inhibition is 19.1% and 4.51% in assay [18] (measured here: BGB IC40 combination 0.05 uM, at 0.05 µM); -3.66% and 0.545% in [18] (single agent, at 5 µM); 0.35% (inactive) and 3.27% (inactive) in [19] (at 0.5 µM); -46.2% and 7.98% in assay [19] (cisplatin combo, at 5 µM); -11.6% and -8.34% in [19] (measured here: BGB IC40 combination, at 0.05 µM); -15.6% and 6.4% in assay [19] (setting [24]). Further, the inhibition in [19] (single agent, at 5 µM) is 4.79% and -5.12%; in [20] (at 0.5 µM) it was -17.5% (inactive) and -1.12% (inactive); in assay [20] (setting [22]) it was -19.9% and -23.9%; in [20] (setting [23]), -18.3% and 8.22%; in [20] (single agent, at 0.05 µM), -13.6% and 2.79%; in assay [20] (single agent, at 5 µM), -53.5% and 15.1%.
